# HPGD inh = HPGD (human) dehydrogenase inhibition; Potency, µM, inactives show at the top dose activity change, negative = inhibition, hits mostly inhibitors; purified HPGD, NADH fluorescence kinetic, PGE2 substrate; P15428; actives 4.3% (n = 150,000); further: potency means the concentration at half of the fitted maximal effect
# Target sequence (P15428 whole entry, looked up): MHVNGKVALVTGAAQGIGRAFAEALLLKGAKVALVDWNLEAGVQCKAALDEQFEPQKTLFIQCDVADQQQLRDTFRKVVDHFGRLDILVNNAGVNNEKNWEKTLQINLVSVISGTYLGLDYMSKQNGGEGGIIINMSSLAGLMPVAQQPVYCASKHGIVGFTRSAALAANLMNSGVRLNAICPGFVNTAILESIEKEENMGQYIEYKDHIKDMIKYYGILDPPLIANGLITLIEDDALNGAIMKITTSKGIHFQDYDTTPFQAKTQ
#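 20 nM HPGD preincubated 15 min at room temperature with compound in 50 mM Tris-HCl pH 8, 0.01% Tween 20. Started with 1 mM NAD+ and 30 uM prostaglandin E2; NADH fluorescence (360/450 nm) read 5 times over 30-s intervals, last minus first.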
# Lamin A splicing = changes lamin A minigene splicing in HeLa cells; AID 1487; Potency, µM (highest dose often 46.1 µM), for inactives: at the top dose ratio change, negative = inhibition, actives largely listed as inhibitors; HeLa LMNA splicing GFP/RFP minigene ratio, 48 h; actives 0.01% (n = 200,000); active means well fitted inhibition curve with a large enough effect in the signal ratio, with a control signal flat, not every such curve was filed as active; inconclusive means small, poorly fitted or top-dose-only effect, or effect the other way, or a change in a side signal; the % refers to the signal ratio; further: potency means the concentration at half of the fitted maximal effect
#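 S3 HeLa cells stably expressing lamin A-EGFP splicing minigene plus DsRed2, 600 cells/well, 48 h compound exposure at 37C. Laser-scanning cytometry; analysed as GFP (500-530 nm)/RFP (575-640 nm) total intensity ratio; 0.5% DMSO vehicle.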
# PNC inhibitor = blocks assembly of the perinucleolar compartment | actives 3.1% (n = 140,000) | PC3M PTB-GFP, PNC prevalence imaging, 16 h; active compounds read low | AID 2417 | activity change (PNC), negative = inhibition, % at 10 µM;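 active means readout at or below -70, meaning at least 70% loss of cells showing the perinucleolar compartment, a nuclear body marking cancer cells; inconclusive means readout between -30 and a set limit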;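 further: plate controls were DMSO wells for no effect and camptothecin positive control wells for full effect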
#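 Read-out is percentage of cells bearing a perinucleolar compartment, from automated 20x imaging of fixed, Hoechst-stained PC3M PTB-GFP cells. Cells were seeded 4 h, then exposed 16 h to compound (23 nl of library stock) in duplicate plates.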
# ALOX12 inhib = inhibitors of human 12-lipoxygenase (ALOX12); AID 1452; purified 12-hLO, xylenol orange hydroperoxide absorbance; P18054; Potency, µM (top dose mostly 57.1 µM), inactives show at the highest dose activity change, negative = inhibition, usual class: inhibitors; actives 0.12% (n = 150,000); active means well fitted inhibition curve with a large enough effect; inconclusive means small, poorly fitted or top-dose-only effect; further: potency means the concentration at half of the fitted maximal effect; nearly all actives have a fitted effect of over 55% in size
#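 Hydroperoxide formation by human 12-lipoxygenase from 40 uM arachidonic acid was followed colorimetrically via ferric-xylenol orange complex, using the 573/405 nm absorbance ratio. Enzyme concentration was 150 nM, with 30 min reaction at room temperature.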
# ALDH1A1 block = blocks purified human ALDH1A1 activity. Potency, µM (doses to about 75.3 µM), inactives show top-dose activity, negative = inhibition, most hits filed as inhibitors. AID 1030. Purified ALDH1A1, NADH fluorescence, propionaldehyde substrate. P00352. actives 7.3% (n = 220,000);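 further: potency means the concentration at half of the fitted maximal effect; plate controls were no enzyme wells and a reference inhibitor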
# Target sequence (P00352 whole entry, looked up): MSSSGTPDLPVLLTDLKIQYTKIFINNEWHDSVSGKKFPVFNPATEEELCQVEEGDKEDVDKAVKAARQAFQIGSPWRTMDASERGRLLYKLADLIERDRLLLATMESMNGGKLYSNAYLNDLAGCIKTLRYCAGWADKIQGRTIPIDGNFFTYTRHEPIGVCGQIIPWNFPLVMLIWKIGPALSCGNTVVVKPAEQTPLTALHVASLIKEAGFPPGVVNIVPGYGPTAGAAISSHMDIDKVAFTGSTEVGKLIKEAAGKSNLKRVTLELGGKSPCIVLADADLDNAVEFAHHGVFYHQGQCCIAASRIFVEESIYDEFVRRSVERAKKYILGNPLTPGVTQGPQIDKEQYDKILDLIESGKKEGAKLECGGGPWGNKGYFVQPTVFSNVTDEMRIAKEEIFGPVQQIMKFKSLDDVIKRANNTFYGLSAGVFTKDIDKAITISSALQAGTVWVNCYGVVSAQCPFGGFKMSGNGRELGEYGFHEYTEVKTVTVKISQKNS
# * = called active by the depositor; ? = inconclusive; . = no result given; [ ] = remark or other dose. Rows were chosen to be rich in hits. Some 10% of all compounds tested hit in one or more screens of this group. Unless noted, the call rests on the fitted dose curve; in most records, active means well fitted inhibition curve with a large enough effect (not every such curve was filed as active); inconclusive means small, poorly fitted or top-dose-only effect, or another doubt; inactive means no such curve, though single readings can be large or run the other way. Unless noted, on the % scale 0 is the no-effect control and ±100 the full control effect.
SMILES,HPGD inh,Lamin A splicing,PNC inhibitor,ALOX12 inhib,ALDH1A1 block
O=C(CSc1ncn(-c2ccccc2)n1)c1cccs1,8.91µM*,10.0%,-15.9,-5.2%,?
COc1cc(NCCCCCCCN)c2ncccc2c1,-11.7%,?,?,24.2%,3.55µM*
O=P(CO)(Cc1ccccc1)Cc1ccccc1,15.8µM*,-2.8%,?,8.7%,7.5%
O=C(O)c1cccnc1SC1CC(=O)N(c2cccc(C(F)(F)F)c2)C1=O (centres undefined),-16.1%,-9.4%,10.4,3.0%,12.6µM*
Cc1cc(=O)[nH]c(N/N=C/c2cccs2)n1,-13.6%,?,?,-0.7%,-14.4%
Cc1cccc(NC(=O)Cn2cnc3sc(C)c(S(=O)(=O)N4CCC(C)CC4)c3c2=O)n1,-13.8%,-8.5%,-100.0*,5.3%,-7.0%
O=C1S/C(=C/c2ccc(N3CCOCC3)o2)C(=O)N1Cc1ccc(F)cc1,-7.5%,5.1%,35.9,?,2.24µM*
CCOC(=O)c1c(NC(C)=O)c2c3c(sc2n1Cc1nc(-c2ccccc2C)oc1C)CCCC3,.,1.2%[46 µM],.,.,.
CN(c1ccc(C(=O)NCC2CCCO2)cc1)S(C)(=O)=O (centres undefined),-27.1%,6.4%,-87.1*,6.7%,-0.1%
CCCCCCc1ccc(-c2ccc(C#N)cc2)cc1,-11.9%,.,.,-1.0%,8.0%
COc1ccc(C(=O)NC(=S)Nc2ccc([N+](=O)[O-])cc2C)cc1OC,-11.9%,5.1%,33.3,-0.6%,14.1µM*
CC(C)(C)[C@@]1(O)CCN2C[C@@H]3c4ccccc4CCc4cccc(c43)[C@@H]2C1,.,.,.,-4.3%,.
CN(CCC#N)S(=O)(=O)c1ccc2[nH]cc(C(=O)NCCc3ccccc3)c(=O)c2c1,?,?,58.4,-2.4%,25.1µM*
CCOc1ccccc1CNC(=O)C1CCN(C(=O)N2CC(CC)Oc3ccc(C)cc32)CC1 (centres undefined),.,2.8%[46 µM],.,.,.
Cc1ccc(S(=O)(=O)Nc2ccc3c(c2)CCCN3C(=O)c2cccs2)cc1,.,-13.6%[46 µM],.,.,.
COCCn1nnnc1C(c1cc2ccc(C)cc2[nH]c1=O)N(Cc1ccco1)Cc1cccs1 (centres undefined),-16.4%,?,-24.1,-17.2%,17.8µM*
Cc1ccccc1CSCCNC(=S)Nc1ccccc1,.,11.3%[46 µM],.,.,-9.8%
CCC(=O)N(CCC(Cc1ccccc1)c1ccco1)Cc1ccco1 (centres undefined),.,.,.,.,14.1µM*
c1cnc2ccc(C(c3nnnn3C3CCCC3)N3CCN4CCCC4C3)cc2c1 (centres undefined),-4.3%,6.6%,64.8,3.0%,-2.9%
COc1cc(N=C(N)N=C(N)N)c2ncccc2c1,-9.2%,.,.,-1.9%[11.4 µM],9.1%[13.5 µM]
CCn1nc(C)c(CNC(=O)CCc2nnc(-c3ccc(C(C)=O)s3)o2)c1C,.,10.6%[46 µM],.,.,31.6µM*
Nc1nc(-c2ccc3c(c2)NC(=O)CO3)cs1,17.8µM*,-15.6%,?,-16.8%,3.16µM*
O=C(CSc1nc2ccccc2n1CCc1ccccc1)N1CCOCC1,.,-10.8%,?,1.0%,-4.8%
Clc1ccc(CSc2nnc(CN3CCOCC3)n2-c2ccccc2)cc1Cl,-4.4%,2.7%,18.2,-3.6%,17.8µM*
COc1cccc(C(C2=C(O)CC(C)(C)CC2=O)C2C(=O)CC(C)(C)CC2=O)c1 (centres undefined),-5.0%,0.5%,54.6,2.4%,13.5%
SMILES,HPGD inh,Lamin A splicing,PNC inhibitor,ALOX12 inhib,ALDH1A1 block
CC1=NNC(=O)C1C(c1ccccc1)C1C(=O)NN=C1C (centres undefined),.,.,.,.,31.6µM*
COc1ccccc1CN1C(=O)[C@@H]2C(CC(N)=O)NC3(C(=O)Nc4c3ccc(Cl)c4C)[C@@H]2C1=O (some centres undefined),.,-1.9%,4.7,-3.1%,?
O=C(O)CC1S/C(=N/N=C/C=C/c2ccccc2[N+](=O)[O-])NC1=O (centres undefined),-13.8%,3.6%,?,-0.6%,7.3%
CCOC(=O)C1(CC)NC(c2ccco2)C2C(=O)N(CC)C(=O)C21 (centres undefined),-13.5%,-12.7%,?,5.2%,9.8%
Cc1ccccc1N(CC(=O)N/N=C/c1cc(C)n(-c2ccccc2C)c1C)S(C)(=O)=O,?,12.4%,-23.3,-1.7%,3.98µM*
CC(C)C1C(=O)NC(=S)N1S(=O)(=O)c1ccc(C(C)(C)C)cc1 (centres undefined),-15.1%,2.0%,17.2,3.7%,11.2µM*
COc1ccccc1C(=O)Nc1ccc(C(=O)OCc2cc(=O)n3c4c(sc3n2)CCCC4)cc1,.,12.5%[46 µM],.,.,.
CO[C@@H]1COC(=O)[C@@H](C)COC(=O)[C@@H](C)NC(=O)C/C=C\[C@@H]1C,.,.,.,.,11.5%[13.5 µM]
O=C(Nc1ccc(S(=O)(=O)Nc2nccs2)cc1)c1cccc(N2C(=O)c3ccccc3C2=O)c1,.,.,.,.,7.08µM*
CC(C)(C)C1=C[C@@H](CO)C[C@@H](CO)C1,-11.4%,2.1%,?,1.0%,28.2µM*
Cc1[nH]nc2c1/C(=N/O)CC(c1ccccc1)C2 (centres undefined),14.1µM*,1.4%,36.5,-0.3%,-11.0%
O=S(=O)(c1cccc(C(F)(F)F)c1)N1c2ccccc2-n2cccc2[C@H]1c1cccnc1,-24.2%,.,.,-5.8%[11.4 µM],-4.4%[13.5 µM]
COc1cccc(NCc2cccn2-c2nnc(N3CCC(C)CC3)s2)c1,.,3.1%[46 µM],.,.,.
CC(=O)OC1CCC2(C)C(=CCC3C2CCC2(C)C3C[C@@H]3O[C@]32C(C)=O)C1 (some centres undefined),-3.9%,.,.,4.5%,0.0%
Cc1ccc(OCC(=O)NCC(=O)n2nc(C)cc2C)cc1,-1.9%,0.0%,-3.3,-2.7%,3.2%
O=C(CSc1nc2ccccc2c(=O)[nH]1)c1ccc(O)c(O)c1,15.8µM*,2.3%,?,-28.6%,?
Cc1ccc(OCCCC(=O)Nc2ccccc2C(F)(F)F)cc1,-8.9%,0.7%,55.6,-1.3%,-3.9%
Cc1cccc(C)c1N=C1SC(CC(=O)Nc2c(C)cccc2C)C(=O)N1CCc1ccccn1 (centres undefined),-6.3%,6.7%,-112.2*,-0.8%,1.6%
CCC(=O)NC(=S)Nc1ccc(S(=O)(=O)N2CCN(C)CC2)cc1,-3.7%,1.0%,?,-1.7%,6.5%
CCC(CC)C(=O)Nc1nnc(S(=O)(=O)N(C)c2cc(C)cc(C)c2)s1,.,3.4%[46 µM],.,.,.
Nc1ncnc2c1nc(Br)n2[C@@H]1O[C@H]2COP(=O)(O)O[C@@H]2[C@@H]1O,.,.,.,.,-0.4%
O=S(=O)(NCCC1=CCCCC1)c1cccc(S(=O)(=O)N2CCOCC2)c1,.,?,10.2,-1.7%,10µM*
CCOc1ccc(Cc2nc(N)nc(N)n2)cc1,-10.8%,?,-100.0*,-0.6%,10.6%
COc1cccc(C=Nc2ccccc2C(=O)Nc2ccccc2)c1O,?,?,-110.0*,-17.8%,?
Cc1cc(C)n(CCc2nc(-c3ccc(F)cc3)cs2)n1,25.1µM*,?,50.2,-1.3%,2.8%
Cn1cnnc1SCC(=O)Nc1ccc(S(=O)(=O)N2CCCC2)cc1,-0.8%,-7.4%,-23.2,6.1%,3.1%
O=[N+]([O-])c1ccc(/C=N/NS(=O)(=O)c2ccc(Cl)cc2)o1,28.2µM*,-13.0%,81.6,-4.5%,7.94µM*
CCCCN1C(=O)Nc2ccccc2S1=O (centres undefined),15.8µM*,-3.2%,-87.4*,2.3%,-7.3%
Cn1cccc1/C=C1\SC(=S)N(NC(=O)c2ccccc2)C1=O,-12.9%,?,82.1,-16.8%,-16.8%
Cc1ccc2c(c1)N(C(=O)Nc1cccc(C)c1C)CCO2,.,4.6%[46 µM],.,.,.
